Holding throughout (design): scale not given: direction of the effect not stated beside the values
In assay [1] the target is Protein translocase subunit SecA (Escherichia coli (strain K12)) (UniProt P10408). The assay can be described thus: Assay to Identify E. coli SecA ATPase Inhibitors. The conditions noted are these: 30 µM. The class given is functional.
In assay [2] the target is T1, Ubiquitin-activating enzyme e1, putative (Leishmania donovani (strain BPK282A1)) (UniProt E9BSI1).
T1 sequence (whole entry): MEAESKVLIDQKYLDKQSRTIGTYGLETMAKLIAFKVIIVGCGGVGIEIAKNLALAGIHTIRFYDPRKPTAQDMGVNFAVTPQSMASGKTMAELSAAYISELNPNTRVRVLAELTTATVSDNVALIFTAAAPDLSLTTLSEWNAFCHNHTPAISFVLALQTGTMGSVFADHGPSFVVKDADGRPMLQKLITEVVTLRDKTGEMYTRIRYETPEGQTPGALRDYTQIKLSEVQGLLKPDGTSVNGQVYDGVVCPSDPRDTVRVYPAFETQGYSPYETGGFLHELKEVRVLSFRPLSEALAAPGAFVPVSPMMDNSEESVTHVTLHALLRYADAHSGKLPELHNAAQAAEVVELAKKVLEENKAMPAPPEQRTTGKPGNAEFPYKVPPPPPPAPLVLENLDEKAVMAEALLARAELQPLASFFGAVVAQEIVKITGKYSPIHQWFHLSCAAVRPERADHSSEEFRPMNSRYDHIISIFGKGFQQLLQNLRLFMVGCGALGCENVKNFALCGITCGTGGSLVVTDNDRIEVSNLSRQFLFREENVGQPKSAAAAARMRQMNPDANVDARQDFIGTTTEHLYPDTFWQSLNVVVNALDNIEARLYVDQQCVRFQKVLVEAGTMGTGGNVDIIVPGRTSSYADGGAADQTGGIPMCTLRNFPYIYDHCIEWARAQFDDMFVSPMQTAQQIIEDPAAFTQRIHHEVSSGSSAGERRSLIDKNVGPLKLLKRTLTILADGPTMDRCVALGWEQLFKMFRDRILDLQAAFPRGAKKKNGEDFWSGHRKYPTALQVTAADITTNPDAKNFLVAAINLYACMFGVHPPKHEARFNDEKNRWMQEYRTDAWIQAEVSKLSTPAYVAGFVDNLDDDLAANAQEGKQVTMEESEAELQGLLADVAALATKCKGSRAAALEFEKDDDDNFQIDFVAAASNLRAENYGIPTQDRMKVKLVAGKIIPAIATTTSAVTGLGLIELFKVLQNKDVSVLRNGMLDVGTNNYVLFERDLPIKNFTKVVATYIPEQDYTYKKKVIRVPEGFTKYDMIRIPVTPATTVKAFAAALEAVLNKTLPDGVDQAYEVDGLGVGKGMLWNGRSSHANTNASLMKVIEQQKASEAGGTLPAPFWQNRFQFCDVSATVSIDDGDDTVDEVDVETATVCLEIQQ
Nature of the assay: Leishmania donovani Ubiquitin Activating Enzyme (LdE1). Format: functional. The conditions noted are these: 30 µM.

For assay [3], the target named is AMP-activated protein kinase, AMPK (Homo sapiens) (UniProt P54646+O43741+P54619+Q9UGJ0+Q9Y478+Q13131+Q9UGI9). The assay can be described thus: AMP-dependent Kinase enzyme assay. An in vitro enzyme assay that detects ADP turnover that is directly proportional to AMPK activity. This uses naive AMPK that is activated during the assay with MK-8722. Format: functional. The conditions noted are these: 30 µM.

In assay [4] the target is Sialic acid-binding Ig-like lectin 9 (Homo sapiens) (UniProt Q9Y336). The assay can be described thus: Hs-Siglec9 ALPHAscreen SOP 20170721. The conditions noted are these: 10 µM. A general note: In Alpha technology, singlet oxygen from a donor bead excites a nearby acceptor bead.
Sequence of Sialic acid-binding Ig-like lectin 9 (Homo sapiens) (Q9Y336 whole entry): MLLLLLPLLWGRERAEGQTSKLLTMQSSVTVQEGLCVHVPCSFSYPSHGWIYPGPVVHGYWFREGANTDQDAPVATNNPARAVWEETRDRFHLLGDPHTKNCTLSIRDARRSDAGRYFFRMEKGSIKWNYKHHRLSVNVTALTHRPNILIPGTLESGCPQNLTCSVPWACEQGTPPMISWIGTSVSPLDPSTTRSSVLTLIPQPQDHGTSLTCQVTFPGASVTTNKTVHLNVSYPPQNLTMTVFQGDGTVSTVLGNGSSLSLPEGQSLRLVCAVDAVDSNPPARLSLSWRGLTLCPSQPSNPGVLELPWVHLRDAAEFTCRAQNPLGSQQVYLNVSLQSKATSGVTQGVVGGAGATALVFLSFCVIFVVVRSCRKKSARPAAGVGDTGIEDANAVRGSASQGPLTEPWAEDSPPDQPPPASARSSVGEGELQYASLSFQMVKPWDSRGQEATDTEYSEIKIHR
For assay [5], the system named is Trypanosoma cruzi. Nature of the assay: Trypanosoma cruzi phosphomannomutase and mannose-1-phosphate guanylyltransferase assay. Format: functional. As to conditions: 10 µM.
Assay [6] has as its target T2, Arginase-2, mitochondrial (Homo sapiens) (UniProt P78540).
T2 sequence (whole entry): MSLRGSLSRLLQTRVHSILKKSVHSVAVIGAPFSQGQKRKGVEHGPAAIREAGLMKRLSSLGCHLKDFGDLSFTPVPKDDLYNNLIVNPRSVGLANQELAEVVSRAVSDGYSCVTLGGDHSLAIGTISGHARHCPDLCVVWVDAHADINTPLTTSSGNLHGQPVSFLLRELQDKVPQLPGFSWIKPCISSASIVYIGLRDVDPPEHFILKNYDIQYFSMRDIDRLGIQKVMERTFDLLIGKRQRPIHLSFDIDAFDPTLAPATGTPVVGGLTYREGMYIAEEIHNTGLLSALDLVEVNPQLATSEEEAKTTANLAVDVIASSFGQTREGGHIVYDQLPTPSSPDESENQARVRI
The assay can be described thus: in vitro enzyme assay to detect the production of urea directly proportional to the activity of Arginase II. Note: in the data most compounds retested in dose-response had high values. Format: functional. The conditions noted are these: 33.3 µM.

Assay [7] deals with T3, Proteasome subunit beta (Trypanosoma cruzi) (UniProt O96673).
T3 sequence (whole entry): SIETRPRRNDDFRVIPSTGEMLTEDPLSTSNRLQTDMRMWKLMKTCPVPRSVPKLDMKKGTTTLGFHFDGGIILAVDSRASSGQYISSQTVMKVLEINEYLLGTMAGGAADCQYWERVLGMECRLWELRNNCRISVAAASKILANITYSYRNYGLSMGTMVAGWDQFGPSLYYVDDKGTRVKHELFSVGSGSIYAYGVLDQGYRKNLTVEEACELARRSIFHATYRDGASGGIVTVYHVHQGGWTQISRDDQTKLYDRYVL
Nature of the assay: Trypanosoma cruzi proteasome chymotrypsin-like activity (TcProtChymo) assay. Note: in the data most compounds retested in dose-response had high values. As to conditions: 9.37 µM. Format: functional.

The species entered for assay [8] is Homo sapiens. Nature of the assay: To identify inhibition of the IFN signalling (Jak-Stat) pathway via expression of an eGFP reporter gene under the control of an IFN-stimulated response element (ISRE) containing MxA promoter. The class given is functional. The conditions noted are these: 30 µM. (A reporter such as luciferase makes a cellular process visible.)

Assay [9] concerns the target T4, Tyrosyl-tRNA synthetase, putative (Trypanosoma cruzi (strain CL Brener)) (UniProt Q4DSP6).
T4 sequence (whole entry): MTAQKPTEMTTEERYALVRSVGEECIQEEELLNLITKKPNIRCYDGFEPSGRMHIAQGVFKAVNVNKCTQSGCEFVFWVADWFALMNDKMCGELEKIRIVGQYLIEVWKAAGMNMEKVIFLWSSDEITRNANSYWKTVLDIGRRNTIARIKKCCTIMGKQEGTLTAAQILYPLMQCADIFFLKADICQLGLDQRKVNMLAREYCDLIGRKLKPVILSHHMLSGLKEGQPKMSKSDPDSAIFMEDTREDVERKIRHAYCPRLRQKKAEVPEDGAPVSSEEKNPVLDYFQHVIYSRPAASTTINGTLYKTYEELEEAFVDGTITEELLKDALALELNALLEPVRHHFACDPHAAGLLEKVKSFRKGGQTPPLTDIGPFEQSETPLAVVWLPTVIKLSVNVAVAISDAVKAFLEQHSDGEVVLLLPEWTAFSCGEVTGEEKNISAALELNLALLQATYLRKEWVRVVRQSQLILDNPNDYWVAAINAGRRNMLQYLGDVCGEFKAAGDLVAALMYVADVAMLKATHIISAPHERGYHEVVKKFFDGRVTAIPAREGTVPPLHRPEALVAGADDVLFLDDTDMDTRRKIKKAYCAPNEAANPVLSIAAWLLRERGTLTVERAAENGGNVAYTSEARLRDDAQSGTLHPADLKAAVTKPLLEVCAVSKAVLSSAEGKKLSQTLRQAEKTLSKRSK
The assay can be described thus: Trypanosoma cruzi tyrosyl tRNA synthetase (TcYRS) _High Tyrosine SOP. Note: in the data most compounds retested in dose-response had high values. Format: functional. As to conditions: 30 µM.

In assay [10] the target is T4, Tyrosyl-tRNA synthetase, putative (Trypanosoma cruzi (strain CL Brener)). Nature of the assay: Trypanosoma cruzi tyrosyl tRNA synthetase (TcYRS) SOP. The class given is functional. As to conditions: 30 µM.
Assay [11] has as its target Chromo domain-containing protein 1 (Saccharomyces cerevisiae (strain ATCC 204508 / S288c) (Baker's yeast)) (UniProt P32657). Nature of the assay: ScCHD-1 Enzyme Inhibition Assay. Note: in the data most compounds retested in dose-response had high values. Format: functional. The conditions noted are these: 30 µM.

For some of these results: Results with a measured potency or affinity are listed apart.

Sequence of Protein translocase subunit SecA (Escherichia coli (strain K12)) (P10408 whole entry): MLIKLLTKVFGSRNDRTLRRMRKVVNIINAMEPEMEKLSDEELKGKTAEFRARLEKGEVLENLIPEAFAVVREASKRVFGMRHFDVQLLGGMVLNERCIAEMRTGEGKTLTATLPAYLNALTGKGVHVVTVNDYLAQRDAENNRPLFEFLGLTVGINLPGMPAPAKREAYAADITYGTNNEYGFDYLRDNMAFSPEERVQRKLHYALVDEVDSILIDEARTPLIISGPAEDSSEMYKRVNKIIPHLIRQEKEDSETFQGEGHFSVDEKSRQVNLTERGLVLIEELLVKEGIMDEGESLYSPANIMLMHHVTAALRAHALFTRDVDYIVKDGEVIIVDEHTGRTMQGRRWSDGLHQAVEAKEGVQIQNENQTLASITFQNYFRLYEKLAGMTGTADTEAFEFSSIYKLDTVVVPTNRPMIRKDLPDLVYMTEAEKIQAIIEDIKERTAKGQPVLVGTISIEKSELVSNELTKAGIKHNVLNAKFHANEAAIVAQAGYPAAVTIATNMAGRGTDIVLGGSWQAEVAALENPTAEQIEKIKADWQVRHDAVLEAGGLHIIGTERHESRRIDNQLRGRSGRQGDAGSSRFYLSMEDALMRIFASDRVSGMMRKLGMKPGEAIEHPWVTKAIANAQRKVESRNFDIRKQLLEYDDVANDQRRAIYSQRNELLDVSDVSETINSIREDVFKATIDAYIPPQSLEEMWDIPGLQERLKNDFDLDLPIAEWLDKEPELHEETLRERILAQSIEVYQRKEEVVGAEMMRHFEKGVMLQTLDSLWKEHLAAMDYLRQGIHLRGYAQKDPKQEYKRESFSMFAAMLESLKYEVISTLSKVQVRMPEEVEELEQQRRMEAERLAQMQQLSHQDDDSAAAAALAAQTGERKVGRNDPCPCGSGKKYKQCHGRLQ
Sequence of Chromo domain-containing protein 1 (Saccharomyces cerevisiae (strain ATCC 204508 / S288c) (Baker's yeast)) (P32657 whole entry, the tested form may be a part): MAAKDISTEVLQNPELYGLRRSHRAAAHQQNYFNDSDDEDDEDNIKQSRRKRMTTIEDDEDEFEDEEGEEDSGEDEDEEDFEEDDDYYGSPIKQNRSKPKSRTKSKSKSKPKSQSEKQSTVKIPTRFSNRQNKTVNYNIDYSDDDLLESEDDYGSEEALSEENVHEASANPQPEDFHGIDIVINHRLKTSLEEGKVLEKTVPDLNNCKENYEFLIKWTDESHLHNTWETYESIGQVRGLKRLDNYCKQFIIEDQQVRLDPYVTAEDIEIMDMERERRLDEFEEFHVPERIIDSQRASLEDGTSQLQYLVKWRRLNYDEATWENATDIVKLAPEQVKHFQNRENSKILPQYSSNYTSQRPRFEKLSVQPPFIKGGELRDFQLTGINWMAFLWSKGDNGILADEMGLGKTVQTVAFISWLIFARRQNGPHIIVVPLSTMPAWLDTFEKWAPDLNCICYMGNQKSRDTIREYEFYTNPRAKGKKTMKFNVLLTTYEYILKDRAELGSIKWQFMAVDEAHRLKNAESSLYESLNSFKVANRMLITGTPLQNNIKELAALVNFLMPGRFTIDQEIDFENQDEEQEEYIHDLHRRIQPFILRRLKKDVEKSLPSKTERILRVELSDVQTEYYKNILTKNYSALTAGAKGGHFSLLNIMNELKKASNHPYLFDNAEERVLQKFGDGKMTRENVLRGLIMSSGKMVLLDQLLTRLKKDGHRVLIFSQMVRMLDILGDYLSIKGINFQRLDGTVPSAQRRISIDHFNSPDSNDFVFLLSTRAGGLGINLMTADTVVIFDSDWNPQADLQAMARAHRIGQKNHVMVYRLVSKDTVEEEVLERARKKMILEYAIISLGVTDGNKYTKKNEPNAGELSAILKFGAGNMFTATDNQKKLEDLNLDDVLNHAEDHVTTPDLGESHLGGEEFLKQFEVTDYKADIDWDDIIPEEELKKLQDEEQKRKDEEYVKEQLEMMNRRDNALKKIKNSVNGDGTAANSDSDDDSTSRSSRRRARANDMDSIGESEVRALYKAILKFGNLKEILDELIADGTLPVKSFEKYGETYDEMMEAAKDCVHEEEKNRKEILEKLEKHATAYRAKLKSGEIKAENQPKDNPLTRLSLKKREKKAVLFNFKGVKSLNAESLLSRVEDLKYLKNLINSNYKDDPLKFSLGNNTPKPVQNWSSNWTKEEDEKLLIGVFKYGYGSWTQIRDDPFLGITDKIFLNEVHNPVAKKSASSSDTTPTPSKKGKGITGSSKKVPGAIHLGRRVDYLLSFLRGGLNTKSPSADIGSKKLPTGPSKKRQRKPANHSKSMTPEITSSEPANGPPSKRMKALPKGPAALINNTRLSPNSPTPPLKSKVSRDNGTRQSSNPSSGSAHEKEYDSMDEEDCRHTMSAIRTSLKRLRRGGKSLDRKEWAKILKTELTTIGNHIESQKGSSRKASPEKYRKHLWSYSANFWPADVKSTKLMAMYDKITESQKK

For the molecule `Cc1cccc(CN2C(=O)CO[C@@H]3CN(CCO)C[C@H]32)c1`, the Percent Effect was 1.05% in assay [1]; 10.8% in [2]; -5.9% in assay [3]; -3.44% in assay [4]; 4.88% in assay [5]; 26.2% in assay [6]. Moreover, the Percent Effect in [7] turned out to be 12.1%; in [8], 10.1%; in assay [9] it was 6.93%; in [10], 8.54%; in assay [11], 1.31%.

Turning to `O=C(c1ccccn1)N1Cc2nccn2CC(COc2cccnc2)C1` (stereo unspecified), the Percent Effect in [1] was 0.812%; in assay [2], 13.3%; in assay [3], 0.132%; in assay [4], 2.56%; in assay [5], -0.193%; in assay [6] it was -54.7%. In addition, the Percent Effect is 4.96% in assay [7]; 20.5% in [8]; 4.17% in [9]; 15% in assay [10]; -4.96% in assay [11].

For `COCCN(CCc1ccccc1)Cc1nc2c(cnn2C)c(=O)[nH]1`, the Percent Effect is -1.78% in [1]; 13.5% in assay [2]; 1.09% in [3]; 15.2% in [4]; 1.04% in [5]; -2.81% in assay [6]. Also, the Percent Effect in assay [7] was -0.36%; in assay [8] it was -11.6%; in assay [9], 7.39%; in assay [10], 18.5%; in [11] it was -9.44%.

For `CN1CCN(C(=O)c2ccc(=O)n(C)c2)Cc2ccccc21`, the Percent Effect in assay [1] is -3.95%; in assay [2], -16.2%; in assay [3] it was -7.07%; in assay [4], 15.3%; in assay [5] it was 3.62%; in assay [6], -4.25%. The Percent Effect in assay [7] was 0.539%; in assay [8] it was 5.67%; in [9] it was 3.96%; in assay [10], 18.3%; in [11], -2.09%.

Take `Cc1noc(C)c1CN1CCN(C(=O)Cn2cncn2)CC1`: the Percent Effect was -5.62% in assay [1]; 5.41% in assay [2]; -0.877% in [3]; 5% in assay [4]; 2.83% in [5]; 3.72% in [6]. Also, the Percent Effect in [7] was -5.24%; in [8], -2.96%; in [9], 2.15%; in assay [10], 11.1%; in assay [11], -4.36%.

Take `O=C(c1ccnnc1)N1CCN2C[C@H](Oc3cccc(F)c3)C[C@H]2C1`: the Percent Effect is -1.92% in assay [1]; 8% in assay [2]; -1.06% in assay [3]; 6.61% in assay [4]; -2.7% in assay [5]; -20.2% in [6]. Moreover, the Percent Effect in assay [7] is 1.37%; in assay [8] it was -0.178%; in assay [9], -2.08%; in [10], 10%; in [11], -6.63%.

As to `COCCNC(=O)Nc1ccc(-n2cncn2)c(F)c1`, the Percent Effect is -6.54% in assay [1]; 0% in assay [2]; -12.8% in assay [3]; 0.712% in assay [4]; -4.7% in [5]; 0% in assay [6]. Also, the Percent Effect was 4.51% in assay [7]; 28.2% in [8]; 2.45% in assay [9]; 0% in assay [10]; -7.16% in assay [11].

Take `Cc1cnn(CC2CCCN2C(=O)CCc2c(C)noc2Cl)c1` (stereo unspecified): the Percent Effect in assay [1] was -2.86%; in assay [2] it was -2.63%; in [3], 5.68%; in [4], -4.15%; in assay [5], 7.11%; in [6], 4.73%. Also, the Percent Effect in assay [7] is 13.5%; in [8], -23.3%; in [9] it was 5.32%; in [10], 5.2%; in assay [11] it was 1.72%.

For the molecule `CCc1nc2n(n1)CC(Nc1cc(C)nc3ncnn13)CC2` (stereo unspecified), the Percent Effect in [1] is -3.29%; in assay [2], 8.22%; in assay [3], -10.8%; in [4], 12.4%; in assay [5] it was 5.68%; in assay [6], 8.64%. Also, the Percent Effect in assay [7] was 14.4%; in assay [8] it was 18.4%; in assay [9] it was 3.23%; in assay [10] it was 12.5%; in assay [11], -7.89%.

Consider `O=C(CCCNC(=O)C1CC1)Nc1cnn(-c2ccccc2Cl)c1`, for which the Percent Effect was -2.62% in assay [1]; 5.41% in [2]; -9.02% in assay [3]; 0.665% in [4]; 7.33% in assay [5]; -3.51% in assay [6]. The Percent Effect in assay [7] was 5.03%; in [8] it was -1.9%; in [9] it was 5.94%; in [10], 13.4%; in assay [11] it was -3.58%.

In the case of `CC(C)C(=O)N1CCN(Cc2csc(-c3ncccn3)n2)CC1`, the Percent Effect was -3.04% in assay [1]; 0% in assay [2]; 9.34% in [3]; 3.09% in assay [4]; 1.27% in [5]; 0% in assay [6]. In addition, the Percent Effect in [7] was 11.4%; in assay [8], 2.18%; in [9] it was 4.25%; in assay [10], 10.4%; in assay [11], -1.19%.

The record behind these values is ChEMBL document CHEMBL3988442, “University of Dundee, Small-Polar-MMV Screening Library” (2021).
